The record followed here is PubChem BioAssay (NCATS).

Inconclusive results are not listed. Activity calls are given as the source filed them. Calls follow the shape of the dose curve; as a rule, active = well fitted inhibition curve with a large enough effect; inconclusive = small, poorly fitted or top-dose-only effect; inactive = flat fitted curve, though single readings scatter.
% is scaled to controls: 0 for no effect and ±100 for the full control effect.

Chain of Calcium and integrin-binding protein 1 (Homo sapiens) (Q99828 whole entry, looked up): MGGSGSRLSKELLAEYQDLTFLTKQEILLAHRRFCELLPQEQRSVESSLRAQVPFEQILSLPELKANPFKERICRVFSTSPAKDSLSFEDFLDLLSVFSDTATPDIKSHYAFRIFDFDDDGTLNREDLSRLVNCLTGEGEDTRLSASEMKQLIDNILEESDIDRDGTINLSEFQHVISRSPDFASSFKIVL

This assay addresses Calcium and integrin-binding protein 1 (Homo sapiens) (UniProt Q99828). Put plainly: Primary qHTS for Identification of Calcium Integrin Binding Protein 1 (CIB1) Competitor (AID 1508620).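 Also: GST tagged CIB1 binding a fluorescein labelled alphaIIb integrin peptide tracer; top concentration of the series differs between compounds.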 To be noted: CIB1-GST / FITC-alphaIIb peptide fluorescence polarization; series mostly up to 114 µM; activity change, negative = inhibition: at the top concentration. The gist of the method: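 Fluorescence polarization competition: CIB1-GST (1 uM final) preincubated with compound 15 min at room temperature, then FITC-labeled alphaIIb peptide (100 nM final) added for another 15 min. Polarization read at Ex 480/Em 540.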
As to `O=C1CCCC2=C1C(c1[nH]ncc1Cl)NC(=NCc1ccoc1)N2` (stereo unspecified), the “activity change, negative = inhibition” value was -1.95% (inactive).

Consider `O=C1c2ccccc2NC(c2ccc(-c3cccc(Cl)c3)o2)N1O` (stereo unspecified), for which the “activity change, negative = inhibition” value is -13.2% (inactive).

With `Cc1c(P(=S)(c2ccccc2)c2ccccc2)c2ccccc2n1C/C=C/c1ccccc1`, the “activity change, negative = inhibition” value is 2.69% (inactive).

Take `Cc1ccnc(NC(=S)Nc2cccc(C(F)(F)F)c2)c1`: the “activity change, negative = inhibition” value was -5.3% (inactive).

For the compound `N#Cc1ccc(C(=O)NCC(=O)OC(C(=O)Nc2cc(C(F)(F)F)ccc2Cl)c2ccccc2)cc1` (stereo unspecified), the “activity change, negative = inhibition” value was -0.952% (inactive).

On to `CC(C)(C)CNc1nc(C#N)nc(Nc2ccccc2)n1`, for which the “activity change, negative = inhibition” value was 1.5% (inactive).
